# Paper PMC7862700, “An all-to-all approach to the identification of sequence-specific readers for epigenetic DNA modifications on cytosine”
# Columns and labels:
# Experiment in all cases: DAPPL (digital affinity profiling via proximity ligation, sequencing); 10 mM Tris-HCl pH 7.5, 50 mM NaCl, 1 mM DTT, 4% glycerol, room temperature, 30 min; GST-TFs on glutathione beads, 16-mer random dsDNA library, 0.1% formaldehyde crosslink after washing; high values mean tight binding
# Details in all cases: protein: recombinant; tags: N-terminal GST; dsDNA, one strand shown
# FEV = molecular target: T1, FEV (Homo sapiens, UniProt Q99581 1-238)
# T1 sequence: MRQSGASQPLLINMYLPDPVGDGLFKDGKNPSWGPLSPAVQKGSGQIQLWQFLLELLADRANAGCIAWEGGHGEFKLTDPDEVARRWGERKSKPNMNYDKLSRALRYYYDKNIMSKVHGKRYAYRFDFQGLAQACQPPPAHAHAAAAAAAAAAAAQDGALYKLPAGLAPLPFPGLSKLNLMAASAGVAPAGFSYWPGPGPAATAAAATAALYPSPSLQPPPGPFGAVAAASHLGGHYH
# Outline: (§1)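 Binding signal is given per hexamer as its read frequency for a factor divided by its frequency in the tag-only sample. GST-fused human transcription factors were expressed in yeast, captured on glutathione beads, barcoded with DNA and pooled with that sample, then incubated with 200 nmole of a 16-mer random double-stranded DNA library in Tris/NaCl/DTT/glycerol buffer for 30 min at room temperature. The pools were then washed, crosslinked, proximity-ligated, amplified by PCR and sequenced on an Illumina NextSeq500.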
# ETV5 = ETV5 (Homo sapiens, UniProt P41161 1-510)
# Outline: as §1
# SPIC = molecular target: T2, SPIC (Homo sapiens, UniProt Q8N5J4 1-248)
# T2 sequence: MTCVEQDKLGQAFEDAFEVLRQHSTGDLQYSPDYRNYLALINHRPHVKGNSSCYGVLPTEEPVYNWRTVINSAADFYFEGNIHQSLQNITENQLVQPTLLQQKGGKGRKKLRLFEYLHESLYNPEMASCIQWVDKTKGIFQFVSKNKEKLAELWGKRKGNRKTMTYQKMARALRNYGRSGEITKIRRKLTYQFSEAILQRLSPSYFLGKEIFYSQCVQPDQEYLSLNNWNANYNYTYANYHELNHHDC
# Outline: as §1
# ELF4 = ELF4 (Homo sapiens, UniProt Q99607 1-663)
# Outline: as §1
# ELK4 = molecular target: T3, ELK4 (Homo sapiens, UniProt P28324-2 1-405)
# T3 sequence: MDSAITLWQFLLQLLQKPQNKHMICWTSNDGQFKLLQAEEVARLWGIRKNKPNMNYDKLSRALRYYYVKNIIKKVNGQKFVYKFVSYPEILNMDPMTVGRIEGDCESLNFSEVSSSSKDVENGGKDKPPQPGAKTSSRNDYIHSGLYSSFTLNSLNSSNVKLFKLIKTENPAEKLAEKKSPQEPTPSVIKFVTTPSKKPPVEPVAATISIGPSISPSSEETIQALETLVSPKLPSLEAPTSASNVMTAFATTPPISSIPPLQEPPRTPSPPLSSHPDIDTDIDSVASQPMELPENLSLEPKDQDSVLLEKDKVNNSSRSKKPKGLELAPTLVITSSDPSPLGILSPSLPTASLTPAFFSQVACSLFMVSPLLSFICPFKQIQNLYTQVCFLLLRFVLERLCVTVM
# Outline: as §1
# ETV2 = molecular target: T4, ETV2 (Homo sapiens, UniProt O00321 1-342)
# T4 sequence: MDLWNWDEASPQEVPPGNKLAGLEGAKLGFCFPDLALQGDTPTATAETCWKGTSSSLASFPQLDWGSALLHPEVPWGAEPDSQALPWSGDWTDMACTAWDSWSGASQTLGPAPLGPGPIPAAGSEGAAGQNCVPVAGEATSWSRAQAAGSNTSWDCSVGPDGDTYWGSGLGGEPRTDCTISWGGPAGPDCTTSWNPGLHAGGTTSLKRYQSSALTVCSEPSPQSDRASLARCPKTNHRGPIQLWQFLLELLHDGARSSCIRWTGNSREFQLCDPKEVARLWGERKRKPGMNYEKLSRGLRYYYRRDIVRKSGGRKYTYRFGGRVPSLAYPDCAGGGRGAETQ
# Outline: as §1
# ELF3 = molecular target: T5, ELF3 (Homo sapiens, UniProt P78545 1-371)
# T5 sequence: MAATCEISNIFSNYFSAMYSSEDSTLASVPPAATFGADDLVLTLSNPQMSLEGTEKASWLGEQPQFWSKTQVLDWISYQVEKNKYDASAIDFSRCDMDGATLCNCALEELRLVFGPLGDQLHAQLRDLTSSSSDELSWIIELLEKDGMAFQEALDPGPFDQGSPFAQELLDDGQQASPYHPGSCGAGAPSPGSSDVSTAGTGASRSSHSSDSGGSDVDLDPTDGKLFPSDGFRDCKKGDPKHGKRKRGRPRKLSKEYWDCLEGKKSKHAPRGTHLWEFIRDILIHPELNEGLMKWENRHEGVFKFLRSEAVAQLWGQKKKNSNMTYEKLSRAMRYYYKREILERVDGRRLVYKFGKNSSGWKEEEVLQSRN
# Outline: as §1
# ETV1 = ETV1 (Homo sapiens, UniProt P50549 1-477)
# Outline: as §1
# ERF = molecular target: T6, ERF (Homo sapiens, UniProt P50548 1-548)
# T6 sequence: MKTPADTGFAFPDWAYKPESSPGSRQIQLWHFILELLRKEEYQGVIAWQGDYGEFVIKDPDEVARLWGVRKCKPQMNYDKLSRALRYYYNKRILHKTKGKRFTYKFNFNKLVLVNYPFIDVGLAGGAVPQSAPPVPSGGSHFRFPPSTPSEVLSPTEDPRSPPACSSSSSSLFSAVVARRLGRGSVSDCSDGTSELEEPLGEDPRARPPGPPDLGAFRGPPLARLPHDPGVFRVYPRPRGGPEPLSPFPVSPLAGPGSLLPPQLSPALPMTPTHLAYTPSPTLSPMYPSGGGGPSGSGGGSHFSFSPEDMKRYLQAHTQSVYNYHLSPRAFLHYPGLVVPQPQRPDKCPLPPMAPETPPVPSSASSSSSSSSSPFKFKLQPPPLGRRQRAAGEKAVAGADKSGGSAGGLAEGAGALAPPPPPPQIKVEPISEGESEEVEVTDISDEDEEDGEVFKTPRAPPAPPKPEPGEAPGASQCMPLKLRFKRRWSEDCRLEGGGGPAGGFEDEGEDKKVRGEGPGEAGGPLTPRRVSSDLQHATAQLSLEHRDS
# Outline: as §1
# ETV3L = molecular target: T7, ETV3L (Homo sapiens, UniProt Q6ZN32 1-361)
# T7 sequence: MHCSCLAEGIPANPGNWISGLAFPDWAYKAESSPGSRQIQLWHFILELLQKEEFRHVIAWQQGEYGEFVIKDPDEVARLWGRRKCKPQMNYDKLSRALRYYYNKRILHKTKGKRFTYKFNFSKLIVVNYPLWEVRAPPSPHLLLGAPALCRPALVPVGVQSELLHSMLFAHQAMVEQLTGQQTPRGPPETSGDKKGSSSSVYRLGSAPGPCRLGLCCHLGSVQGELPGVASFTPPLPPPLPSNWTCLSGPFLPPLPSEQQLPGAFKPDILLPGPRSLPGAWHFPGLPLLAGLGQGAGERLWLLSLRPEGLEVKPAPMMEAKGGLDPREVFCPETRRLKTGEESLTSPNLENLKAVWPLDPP
# Outline: as §1
# ETS2 = molecular target: T8, ETS2 (Homo sapiens, UniProt P15036 1-469)
# T8 sequence: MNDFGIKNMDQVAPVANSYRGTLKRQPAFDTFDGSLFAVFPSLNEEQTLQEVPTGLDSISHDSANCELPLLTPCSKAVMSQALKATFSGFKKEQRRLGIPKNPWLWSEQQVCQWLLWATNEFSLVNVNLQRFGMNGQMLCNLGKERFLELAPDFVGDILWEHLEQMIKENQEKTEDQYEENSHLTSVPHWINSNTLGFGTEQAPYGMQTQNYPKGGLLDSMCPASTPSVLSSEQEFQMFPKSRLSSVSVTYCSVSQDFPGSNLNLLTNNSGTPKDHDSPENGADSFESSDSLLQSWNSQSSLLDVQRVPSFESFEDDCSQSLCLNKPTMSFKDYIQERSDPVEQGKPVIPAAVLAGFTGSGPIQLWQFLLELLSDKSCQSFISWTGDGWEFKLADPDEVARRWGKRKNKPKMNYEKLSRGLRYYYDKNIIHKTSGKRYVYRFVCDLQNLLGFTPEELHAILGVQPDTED
# Outline: as §1
# SPDEF = molecular target: T9, SPDEF (Homo sapiens, UniProt O95238 1-335)
# T9 sequence: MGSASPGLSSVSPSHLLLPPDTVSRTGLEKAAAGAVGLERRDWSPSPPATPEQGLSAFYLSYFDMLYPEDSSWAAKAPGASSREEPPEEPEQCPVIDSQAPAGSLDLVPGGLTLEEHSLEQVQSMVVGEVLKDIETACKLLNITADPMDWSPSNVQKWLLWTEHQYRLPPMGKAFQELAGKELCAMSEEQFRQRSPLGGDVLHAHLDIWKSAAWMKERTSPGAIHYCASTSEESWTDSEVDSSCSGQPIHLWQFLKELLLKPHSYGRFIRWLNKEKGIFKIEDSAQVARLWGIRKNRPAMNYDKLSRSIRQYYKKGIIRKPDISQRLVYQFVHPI
# Outline: as §1
# ETV7 = molecular target: T10, ETV7 (Homo sapiens, UniProt Q9Y603 1-341)
# T10 sequence: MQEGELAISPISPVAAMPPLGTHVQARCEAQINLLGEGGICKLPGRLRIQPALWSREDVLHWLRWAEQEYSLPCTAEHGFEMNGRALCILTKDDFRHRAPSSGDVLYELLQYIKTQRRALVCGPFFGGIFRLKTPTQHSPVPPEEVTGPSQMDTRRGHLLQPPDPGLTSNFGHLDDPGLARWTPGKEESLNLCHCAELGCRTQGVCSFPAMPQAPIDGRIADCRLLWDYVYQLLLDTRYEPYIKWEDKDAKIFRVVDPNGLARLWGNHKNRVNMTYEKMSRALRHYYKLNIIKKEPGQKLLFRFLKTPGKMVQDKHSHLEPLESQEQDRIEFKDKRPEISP
# Outline: as §1
# ELF5 = molecular target: T11, ELF5 (Homo sapiens, UniProt Q9UKW6-2 1-255)
# T11 sequence: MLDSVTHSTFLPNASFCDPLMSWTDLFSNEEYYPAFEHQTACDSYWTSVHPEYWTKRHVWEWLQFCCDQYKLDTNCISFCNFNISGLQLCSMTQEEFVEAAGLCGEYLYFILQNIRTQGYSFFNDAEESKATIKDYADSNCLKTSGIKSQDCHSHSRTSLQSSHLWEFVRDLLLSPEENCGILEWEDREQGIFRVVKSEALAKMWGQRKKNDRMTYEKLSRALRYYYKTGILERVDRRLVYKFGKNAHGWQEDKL
# Outline: as §1
# ETV3 = molecular target: T12, ETV3 (Homo sapiens, UniProt P41162-2 1-143)
# T12 sequence: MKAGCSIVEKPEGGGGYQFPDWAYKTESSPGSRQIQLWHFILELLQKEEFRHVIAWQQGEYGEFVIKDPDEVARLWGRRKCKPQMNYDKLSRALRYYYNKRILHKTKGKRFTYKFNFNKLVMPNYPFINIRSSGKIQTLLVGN
# Outline: as §1
# ETV6 = ETV6 (Homo sapiens, UniProt P41212 1-452)
# Outline: as §1
# Sequence of ELF4 (Q99607 whole entry): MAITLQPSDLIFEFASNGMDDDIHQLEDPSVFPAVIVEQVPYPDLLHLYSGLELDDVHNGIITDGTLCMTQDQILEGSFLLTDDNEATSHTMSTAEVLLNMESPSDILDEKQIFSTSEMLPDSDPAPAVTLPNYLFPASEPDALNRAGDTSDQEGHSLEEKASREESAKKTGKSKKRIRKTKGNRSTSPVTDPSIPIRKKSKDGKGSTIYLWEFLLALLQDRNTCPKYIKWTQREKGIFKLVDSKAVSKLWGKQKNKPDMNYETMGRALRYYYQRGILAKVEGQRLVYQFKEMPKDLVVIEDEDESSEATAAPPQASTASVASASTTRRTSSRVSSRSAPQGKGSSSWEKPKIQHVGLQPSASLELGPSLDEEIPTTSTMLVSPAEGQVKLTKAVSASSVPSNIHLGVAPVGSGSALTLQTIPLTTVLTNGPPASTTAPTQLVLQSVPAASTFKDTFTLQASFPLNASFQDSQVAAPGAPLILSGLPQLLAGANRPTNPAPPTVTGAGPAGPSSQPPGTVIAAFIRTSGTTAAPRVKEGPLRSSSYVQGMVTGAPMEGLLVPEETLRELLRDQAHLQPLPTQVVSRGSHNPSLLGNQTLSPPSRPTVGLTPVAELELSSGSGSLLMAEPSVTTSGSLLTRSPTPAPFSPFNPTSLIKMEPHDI
# Sequence of ETV5 (P41161 whole entry): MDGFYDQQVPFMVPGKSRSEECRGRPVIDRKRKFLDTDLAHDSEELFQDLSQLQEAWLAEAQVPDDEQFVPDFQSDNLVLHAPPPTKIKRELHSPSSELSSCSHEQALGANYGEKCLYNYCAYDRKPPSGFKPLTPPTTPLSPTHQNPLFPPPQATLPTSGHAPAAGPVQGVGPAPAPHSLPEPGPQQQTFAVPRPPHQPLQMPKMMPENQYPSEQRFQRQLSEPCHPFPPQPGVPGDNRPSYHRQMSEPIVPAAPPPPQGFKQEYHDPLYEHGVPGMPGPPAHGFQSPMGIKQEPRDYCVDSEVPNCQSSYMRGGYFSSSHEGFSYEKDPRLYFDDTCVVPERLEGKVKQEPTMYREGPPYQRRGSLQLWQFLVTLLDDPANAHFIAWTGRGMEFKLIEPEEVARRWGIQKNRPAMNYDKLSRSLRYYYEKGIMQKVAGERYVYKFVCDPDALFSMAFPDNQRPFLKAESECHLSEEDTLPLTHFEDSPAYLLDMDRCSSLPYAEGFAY
# Sequence of ETV1 (P50549 whole entry): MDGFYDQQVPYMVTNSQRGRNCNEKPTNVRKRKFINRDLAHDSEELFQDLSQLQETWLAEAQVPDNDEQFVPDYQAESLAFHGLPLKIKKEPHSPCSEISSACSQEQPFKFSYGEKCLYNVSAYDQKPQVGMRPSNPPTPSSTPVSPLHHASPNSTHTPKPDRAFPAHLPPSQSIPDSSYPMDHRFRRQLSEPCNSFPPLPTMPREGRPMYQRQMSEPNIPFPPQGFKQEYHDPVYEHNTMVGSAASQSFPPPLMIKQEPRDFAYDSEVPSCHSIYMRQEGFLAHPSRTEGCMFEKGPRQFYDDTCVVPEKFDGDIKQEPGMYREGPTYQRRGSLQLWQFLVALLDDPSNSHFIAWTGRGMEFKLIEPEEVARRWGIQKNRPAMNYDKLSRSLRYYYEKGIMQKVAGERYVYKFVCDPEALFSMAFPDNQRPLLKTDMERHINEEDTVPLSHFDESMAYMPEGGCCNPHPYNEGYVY
# Sequence of ETV6 (P41212 whole entry): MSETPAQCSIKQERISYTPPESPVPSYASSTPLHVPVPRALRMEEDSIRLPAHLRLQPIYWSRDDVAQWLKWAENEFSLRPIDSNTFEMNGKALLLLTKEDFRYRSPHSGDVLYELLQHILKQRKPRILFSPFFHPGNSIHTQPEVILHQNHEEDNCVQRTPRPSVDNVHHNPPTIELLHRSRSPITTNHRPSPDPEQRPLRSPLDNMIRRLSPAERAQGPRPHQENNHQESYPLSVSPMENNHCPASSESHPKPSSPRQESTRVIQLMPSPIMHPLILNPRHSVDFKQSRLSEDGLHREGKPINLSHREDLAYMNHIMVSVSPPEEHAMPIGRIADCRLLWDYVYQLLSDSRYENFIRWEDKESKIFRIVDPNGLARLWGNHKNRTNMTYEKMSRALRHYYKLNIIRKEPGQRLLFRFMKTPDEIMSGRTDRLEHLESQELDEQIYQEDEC
Sequence,binding signal (FEV),binding signal (ETV5),binding signal (SPIC),binding signal (ELF4),binding signal (ELK4),binding signal (ETV2),binding signal (ELF3),binding signal (ETV1),binding signal (ERF),binding signal (ETV3L),binding signal (ETS2),binding signal (SPDEF),binding signal (ETV7),binding signal (ELF5),binding signal (ETV3),binding signal (ETV6)
GCTGTT,"1.16 fold enrichment (6-mer frequency, TF over GST control)","1.07 fold enrichment (6-mer frequency, TF over GST control)","1.25 fold enrichment (6-mer frequency, TF over GST control)","1.18 fold enrichment (6-mer frequency, TF over GST control)","1.24 fold enrichment (6-mer frequency, TF over GST control)","1.1 fold enrichment (6-mer frequency, TF over GST control)","1.17 fold enrichment (6-mer frequency, TF over GST control)","1.21 fold enrichment (6-mer frequency, TF over GST control)","1.08 fold enrichment (6-mer frequency, TF over GST control)","1.1 fold enrichment (6-mer frequency, TF over GST control)","1.09 fold enrichment (6-mer frequency, TF over GST control)","1.08 fold enrichment (6-mer frequency, TF over GST control)","1.21 fold enrichment (6-mer frequency, TF over GST control)","1.04 fold enrichment (6-mer frequency, TF over GST control)","1.15 fold enrichment (6-mer frequency, TF over GST control)","1.03 fold enrichment (6-mer frequency, TF over GST control)"
CGGATG,"2.16 fold enrichment (6-mer frequency, TF over GST control)","1.71 fold enrichment (6-mer frequency, TF over GST control)","1.48 fold enrichment (6-mer frequency, TF over GST control)","1.36 fold enrichment (6-mer frequency, TF over GST control)","1.31 fold enrichment (6-mer frequency, TF over GST control)","1.39 fold enrichment (6-mer frequency, TF over GST control)","1.48 fold enrichment (6-mer frequency, TF over GST control)","1.74 fold enrichment (6-mer frequency, TF over GST control)","1.39 fold enrichment (6-mer frequency, TF over GST control)","1.62 fold enrichment (6-mer frequency, TF over GST control)","1.83 fold enrichment (6-mer frequency, TF over GST control)","3.14 fold enrichment (6-mer frequency, TF over GST control)","1.41 fold enrichment (6-mer frequency, TF over GST control)","1.75 fold enrichment (6-mer frequency, TF over GST control)","1.75 fold enrichment (6-mer frequency, TF over GST control)","1.5 fold enrichment (6-mer frequency, TF over GST control)"
